Entries with a potency or affinity are not part of this list. The source made the active and inactive calls.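 How the source made its calls: active means compounds lowering Shn3 expression whose fitted half-maximal concentration is at most twice the top valid dose; inconclusive means flat partial decrease or an invalid curve fit; inactive means the rest.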
Assay: Shn3 transcript knock-down in Clone20 cells – cell-based, qPCR, cherry-pick, dose response (AID 743415)
Conditions: Shn3 mRNA qPCR, overnight; series mostly up to 35 µM; relative Shn3 expression (fraction): at the top concentration

Relative Shn3 expression (fraction), inactive:
Cc1cccc(-c2noc(CN(C(=O)C(c3ccccc3)c3ccccc3)C(C)C)n2)c1 1.16
CC(C)Cn1c(N)c(C(=O)COC(=O)C2Cc3ccccc3CN2S(C)(=O)=O)c(=O)n(C)c1=O (centres undefined) 1.08
c1ccc(-c2noc(-c3ccc4ccccc4c3)n2)nc1 0.683
CCc1ccccc1NC(=O)COC(=O)c1c(C)nsc1NC 1.31
CC(=O)Nc1ccc(OCC(=O)Nc2ccc(Cl)c(S(=O)(=O)N3CCOCC3)c2)cc1 0.846
Cc1ccccc1C(=O)N1CCN(c2ccc(NC(=O)CSc3ccc(Cl)cc3)cc2)CC1 2.02
CCOC(=O)c1cn(CC(=O)Nc2cccc(Cl)c2C)nn1 0.955
Cc1ccc(-c2csc(N3CCC(NS(=O)(=O)c4ccc5c(c4)OCCO5)CC3)n2)cc1 1.51
CC(C)CCOc1cccc(OCC(=O)Nc2ccncc2)c1 1.53
CC(C)(C)C(=O)Nc1ccc(NC(=O)c2ccco2)nc1 0.709
CCCn1c(C)cc(C(=O)CN2C(=O)c3ccccc3S2(=O)=O)c1C 1.12
O=C(Nc1ccc(N2CCOCC2)cc1)c1ccc(Cl)c(S(=O)(=O)N2CCCC2)c1 1.52
O=C(CSc1c2c(nc3ccc(Cl)cc13)CCCC2)NCc1ccco1 4.77
CC(C)c1nc(SCC(=O)Nc2cccc(C(F)(F)F)c2)c2c(=O)n(C)c(=O)n(C)c2n1 1.45
Cc1ccc2c(c1)nnn2C1CCN(S(=O)(=O)c2ccc(C(=O)N3C(C)CCCC3C)cc2)CC1 (centres undefined) 1.29
O=C(Nc1nc(-c2ccccc2)cs1)C1CCCCN1S(=O)(=O)c1ccccc1 (centres undefined) 1.36
O=C(CSc1nnc(-c2cccnc2)s1)Nc1ccnc2ccccc12 0.959
O=C(COC(=O)c1n[nH]c2ccccc12)Nc1ccc(S(=O)(=O)N2CCCC2)cc1 1.75
CC(=O)N1c2ccc(S(=O)(=O)N3CCC(C(=O)N4CCN(c5cccc(C(F)(F)F)c5)CC4)CC3)cc2CC1C (centres undefined) 1.22

From PubChem BioAssay AID743415 (Broad Institute, 2014)
